Assay results as given in PubChem BioAssay (Tox21).
Results filed as inconclusive are left out. Calls of active or inactive are those of the source. Unless noted, calls come from the whole dose curve; as a rule, active = well fitted curve in the direction sought with a large enough effect in the repeat runs; inconclusive = weak or mixed curves; inactive = no such curve, though single readings can be large; an effect the other way counts as inactive or inconclusive.

What was measured:
[1] = A CellTox Green Cytotoxicity Assay to monitor cytotoxicity in HEK293 cells - 32 hour (AID 1224881); note: nearly all actives have a fitted effect of over 40% in size
Summary of the method: (§1)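 Cells (HEK293, 600/well) and dye reagent are dispensed together. After 5 h at 37 C, 23 nL compound is pinned in. Plates stay at 37 C for 40 h with fluorescence read at 0h, 8h, 16h, 24h, 32h and 40h.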

[2] = A CellTox Green Cytotoxicity Assay to monitor cytotoxicity in HepG2 cells - 0 hour (AID 1224882); note: nearly all actives have a fitted effect of over 35% in size
Summary of the method: (§2)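 Cells and non-lytic dye reagent are dispensed together (600 HepG2 cells/well) and incubated 5 h before DMSO compound transfer. Kinetic fluorescence is then recorded in the same wells during 40 h at 37 C.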

[3] = A CellTox Green Cytotoxicity Assay to monitor cytotoxicity in HepG2 cells - 32 hour (AID 1224883); note: nearly all actives have a fitted effect of over 50% in size
Summary of the method: as §2

[4] = A CellTox Green Cytotoxicity Assay to monitor cytotoxicity in HEK293 cells - 8 hour (AID 1224884); note: nearly all actives have a fitted effect of over 35% in size
Summary of the method: as §1

[5] = qHTS RealTime-Glo MT Cell Viability Assay in HepG2 cells - 16 hour (AID 1224885); note: nearly all actives have a fitted effect of over 50% in size
Summary of the method: (§3)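 Cells + NanoLuc/prosubstrate dispensed (600 cells/well) → 5 h at 37 C/5% CO2 → compounds in DMSO transferred → 40 h incubation at 37 C, luminescence read at 0, 8, 16, 24, 32, 40 h.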

[6] = qHTS RealTime-Glo MT Cell Viability Assay in HEK293 cells - 24 hour (AID 1224886); note: top concentration of the series differs between compounds; nearly all actives have a fitted effect of over 50% in size
Summary of the method: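 Tox21 10K qHTS, HEK293, 600 cells/well, RealTime-Glo reagent co-dispensed with cells; 5 h preincubation, compound by pintool, 37 C, luminescence at 0–40 h.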

[7] = qHTS RealTime-Glo MT Cell Viability Assay in HEK293 cells - 8 hour (AID 1224887); note: top concentration of the series differs between compounds; nearly all actives have a fitted effect of over 50% in size
Summary of the method: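 Real-time viability in HEK293: signal arises when living cells convert a prosubstrate for NanoLuc in the medium, so luminescence tracks viable cell number. Compound (23 nL, DMSO) added 5 h post-seeding; kinetic reads at 0–40 h, 37 C.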

[8] = A CellTox Green Cytotoxicity Assay to monitor cytotoxicity in HEK293 cells - 16 hour (AID 1224888); note: nearly all actives have a fitted effect of over 35% in size
Summary of the method: as §1

[9] = qHTS RealTime-Glo MT Cell Viability Assay in HepG2 cells - 0 hour (AID 1224889); note: nearly all actives have a fitted effect of over 50% in size
Summary of the method: as §3

[10] = A CellTox Green Cytotoxicity Assay to monitor cytotoxicity in HepG2 cells - 8 hour (AID 1224890); note: nearly all actives have a fitted effect of over 45% in size
Summary of the method: as §2

[11] = qHTS assay to identify small molecule antagonists of the estrogen receptor alpha (ER-alpha) signaling pathway using the BG1 cell line in the presence of 0.1 nM 17-beta-estradiol - cell viability counter screen (AID 1259241); note: nearly all actives have a fitted effect of over 40% in size
Summary of the method: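 CellTiter-Fluor read (30 min, 37C) on ER-alpha/ERE-luc VM7Luc4E2 cells; 22 hr compound treatment; agonist 0.1 nM E2 final; same-well multiplex.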

[12] = qHTS assay to identify small molecule antagonists of the androgen receptor (AR) signaling pathway using the MDA cell line in the presence of 0.5 nM R1881 - cell viability counter screen (AID 1259242); note: nearly all actives have a fitted effect of over 45% in size
Summary of the method: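 Steps: plate MDA-kb2 cells, rest 5 hr at 37C without CO2; pin in compounds in DMSO; add R1881 to 0.5 nM final; incubate 16 hr; add CellTiter-Fluor, 30 min; read fluorescence.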

[13] = target: Estrogen receptor (Homo sapiens) (UniProt P03372); assay: qHTS assay to identify small molecule antagonists of the estrogen receptor alpha (ER-alpha) signaling pathway using the BG1 cell line in the presence of 0.1 nM 17-beta-estradiol (AID 1259244); note: nearly all actives have a fitted effect of over 50% in size
Summary of the method: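 Antagonist mode: compounds in DMSO are pinned onto VM7Luc4E2 reporter cells, 0.1 nM final 17beta-estradiol is added, and after 22 h at 37C luciferase luminescence is measured with ONE-Glo.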

[14] = qHTS assay to identify small molecule phospholipidosis (PLD) inducers (AID 1259344; active = well fitted curve in the direction sought with a large enough effect; an effect the other way counts as inactive or inconclusive)
Summary of the method: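 Cells (HepG2, 900 per well) attach for 4 h, receive LipidTOX Red and compound together, incubate 24 h at 37 C, are fixed 30 min with paraformaldehyde/Hoechst, then imaged at one site per well.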

[15] = qHTS assay to identify small molecule HDAC inhibitors - cell viability counter screen (AID 1259365)
Summary of the method: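 To flag cytotoxic hits, 1,500 wild-type HCT-116 cells per well, plated the day before, receive test compounds for 2hr at 37 C before CellTiter-Glo reagent and a luminescence read.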

[16] = qHTS assay to identify small molecule agonists of the sonic hedgehog signaling (Shh) pathway - cell viability counter screen (AID 1259366); note: nearly all actives have a fitted effect of over 50% in size
Summary of the method: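 Fluorescence from CellTiter-Fluor reports live cells in this counter screen. NIH/3T3-derived Gli1-Luc reporter cells receive test compounds for 24hr at 37C; reagent goes in at 23hr.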

[17] = qHTS assay to identify small molecule antagonists of the sonic hedgehog signaling (Shh) pathway - cell viability counter screen (AID 1259367); note: nearly all actives have a fitted effect of over 55% in size
Summary of the method: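 Cytotoxicity was assessed in parallel with Shh reporter activity by measuring live-cell protease fluorescence (CellTiter-Fluor) in NIH/3T3 cells stably carrying Gli1-Luc, treated with compound under conditioned medium stimulation for 23 hr plus 1 hr reagent incubation.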

[18] = qHTS assay to identify small molecule agonists of the sonic hedgehog signaling (Shh) pathway (AID 1259368; calls by dose curve;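 note: NIH/3T3-derived 3T3Gli1-Luc cells carrying a stable Gli1-driven firefly luciferase reporter; series mostly up to about 92 µM; nearly all actives have a fitted effect of over 15% in size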)
Summary of the method: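 Cells of a mouse NIH/3T3 clone stably expressing luciferase under the Gli1 transcriptional response element are exposed to test chemicals for 24 hr at 37 C. Pathway activation is detected as a rise in luminescence.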

[19] = qHTS assay to identify small molecule HDAC inhibitors (AID 1259364);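 note: wild-type HCT-116 cells with endogenous class I/II HDAC activity; top concentration of the series differs between compounds; nearly all actives have a fitted effect of over 45% in size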
Summary of the method: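 Cells (HCT-116, wild type) are seeded at 1,500 per well, incubated overnight, treated with compound in DMSO for 2 hr, then developed with HDAC-Glo I/II reagent for 30 min at room temperature.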

[20] = target: Androgen receptor (Homo sapiens) (UniProt P10275); assay: qHTS assay to identify small molecule antagonists of the androgen receptor (AR) signaling pathway using the MDA cell line in the presence of 0.5 nM R1881 (AID 1259243); note: nearly all actives have a fitted effect of over 50% in size
Summary of the method: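 Stably transfected MDA-kb2 cells express luciferase from an MMTV promoter bearing both AR and GR response elements. Compounds plus 0.5 nM R1881 (final) were incubated 16 hr at 37C without CO2, then luminescence measured.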

Measured: Potency

Estrogen receptor (Homo sapiens), sequence (P03372 whole entry, looked up): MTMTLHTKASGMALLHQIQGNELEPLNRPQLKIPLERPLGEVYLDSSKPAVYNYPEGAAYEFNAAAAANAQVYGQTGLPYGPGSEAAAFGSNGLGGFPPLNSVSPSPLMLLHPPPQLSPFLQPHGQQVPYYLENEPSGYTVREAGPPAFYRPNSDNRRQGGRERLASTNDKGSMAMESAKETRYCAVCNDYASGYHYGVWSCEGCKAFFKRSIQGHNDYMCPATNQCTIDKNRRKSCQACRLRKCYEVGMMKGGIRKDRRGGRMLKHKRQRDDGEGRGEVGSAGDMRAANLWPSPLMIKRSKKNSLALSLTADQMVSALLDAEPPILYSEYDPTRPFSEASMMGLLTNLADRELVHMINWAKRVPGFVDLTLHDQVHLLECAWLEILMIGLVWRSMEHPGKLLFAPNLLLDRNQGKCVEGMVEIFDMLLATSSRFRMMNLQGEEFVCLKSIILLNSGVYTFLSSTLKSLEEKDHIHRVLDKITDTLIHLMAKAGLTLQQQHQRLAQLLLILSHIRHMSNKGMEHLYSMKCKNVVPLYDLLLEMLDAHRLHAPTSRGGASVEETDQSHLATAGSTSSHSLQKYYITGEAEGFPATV
Androgen receptor (Homo sapiens), sequence (P10275 whole entry, looked up): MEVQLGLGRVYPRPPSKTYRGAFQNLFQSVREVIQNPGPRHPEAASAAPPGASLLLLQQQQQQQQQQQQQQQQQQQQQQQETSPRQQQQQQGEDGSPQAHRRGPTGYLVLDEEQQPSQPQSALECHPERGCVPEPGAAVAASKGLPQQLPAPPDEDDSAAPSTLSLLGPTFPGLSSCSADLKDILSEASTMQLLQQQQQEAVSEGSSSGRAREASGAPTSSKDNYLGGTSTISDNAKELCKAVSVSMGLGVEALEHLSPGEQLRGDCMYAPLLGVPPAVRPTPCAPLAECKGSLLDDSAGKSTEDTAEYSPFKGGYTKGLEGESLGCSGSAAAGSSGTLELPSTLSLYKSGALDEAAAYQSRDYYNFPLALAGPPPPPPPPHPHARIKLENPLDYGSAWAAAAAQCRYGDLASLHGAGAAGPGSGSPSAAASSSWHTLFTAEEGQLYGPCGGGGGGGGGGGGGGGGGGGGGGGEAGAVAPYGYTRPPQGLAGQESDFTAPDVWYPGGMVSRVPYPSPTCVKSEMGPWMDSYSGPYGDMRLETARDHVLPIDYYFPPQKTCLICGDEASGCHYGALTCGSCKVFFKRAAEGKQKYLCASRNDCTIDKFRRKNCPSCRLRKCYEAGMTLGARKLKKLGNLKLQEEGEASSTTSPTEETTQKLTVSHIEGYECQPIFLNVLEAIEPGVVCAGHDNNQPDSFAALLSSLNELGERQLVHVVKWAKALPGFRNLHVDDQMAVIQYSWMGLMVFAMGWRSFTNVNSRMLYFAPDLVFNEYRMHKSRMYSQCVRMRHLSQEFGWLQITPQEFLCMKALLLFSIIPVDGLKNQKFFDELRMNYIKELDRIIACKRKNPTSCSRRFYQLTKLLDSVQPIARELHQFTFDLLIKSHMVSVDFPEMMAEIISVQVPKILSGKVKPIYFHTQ

C[C@H]1C(=O)O[C@@H]2CCN3CC=C(COC(=O)[C@](C)(O)[C@]1(C)O)[C@H]23
not listed: [19] | [20]
inactive: all other assays above

COP(=S)(OC)Oc1ccc(SC)c(C)c1
not listed: [20]
inactive: all other assays above

Cc1cc(O)ccc1Cl
not listed: [20]
inactive: all other assays above

C=CC#N
not listed: [14] | [20]
inactive: all other assays above

Nc1nc(N)nc(NC2CC2)n1
not listed: [13] | [20]
inactive: all other assays above

Cc1ccc(N)cc1
not listed: [13] | [14] | [20]
inactive: all other assays above

CCNc1nc(Cl)nc(NC(C)C)n1
not listed: [14] | [19] | [20]
inactive: all other assays above

O=C(O)C1C(C(=O)O)C2(Cl)C(Cl)=C(Cl)C1(Cl)C2(Cl)Cl (configuration not stated)
not listed: [14] | [19] | [20]
inactive: all other assays above

CCOc1ccc(N)cc1
not listed: [14] | [19] | [20]
inactive: all other assays above

Cc1ccc(O)c(C)c1
not listed: [14] | [20]
inactive: all other assays above

Cc1cccc(C)c1N
not listed: [14] | [20]
inactive: all other assays above

COC(C)(C)CCCC(C)C/C=C/C(C)=C/C(=O)OC(C)C (configuration not stated)
not listed: [13] | [19]
inactive: all other assays above

N#CN=C(N)N
not listed: [14] | [20]
inactive: all other assays above

COP(=S)(OC)SCN1C(=O)c2ccccc2C1=O
not listed: [13] | [19] | [20]
inactive: all other assays above

CN(C)C(=O)Nc1cccc(C(F)(F)F)c1
not listed: [13] | [14] | [19] | [20]
inactive: all other assays above

Cc1ccccc1N
not listed: [13] | [14] | [20]
inactive: all other assays above
